From PubChem
Jurkat NFkB inh: lowers PMA/ionomycin-induced NF-kB signal in Jurkat cells | inhibition, % at 4 µM | AID 435003 | PMA/ionomycin-induced NF-kB luciferase reporter, luminescence | 0.53% of 330,000 active; in the data active = inhibition above about 50%
aSyn 5UTR inh: 5' untranslated region of α-synuclein, MLPCN primary screen | alpha-synuclein 5'UTR reporter, inhibitor activity | inhibition, % (tested at 7.5 µM) | 0.82% of 300,000 active | AID 1813; in the data active = inhibition above about 60%; inconclusive = no clear call, values can overlap the other calls;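 note: H4 neuroglioblastoma cells stably carrying SNCA 5'UTR luciferase fusion; 0% = DMSO wells and 100% = positive control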
TAG inh: triacylglycerol accumulation inhibition. H9c2 cells, Nile Red lipid (TAG) fluorescence; cells loaded with 200 µM oleic acid. inhibition, % at 12.5 µM. 0.66% of 230,000 active. AID 651582;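 active = pattern-corrected inhibition of lipid staining of at least 50% with the nuclear-stain viability signal not falling by more than 50%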;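 note: 0% = DMSO wells and 100% = triacsin C control wells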
Shn3 inh set2: inhibitors of Schnurri-3 3'UTR reporter in osteoblasts. Clone20 osteoblast Shn3 3'UTR firefly luciferase, 24 h. inhibition, % at 12.5 µM. 0.52% of 360,000 active;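 active = mean inhibition of at least 75% with every replicate also reaching 75%; inconclusive = mean inhibition at least 75% but some replicate below; inactive = mean inhibition below 75%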;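 note: 0% = median of neutral control wells and 100% = pilot-screen positive control compound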
Gli-Sufu block: antagonists of Gli-Sufu signaling. Sufu-KO-LIGHT fibroblasts, Gli luciferase reporter luminescence. inhibition, % at 5 µM. 0.74% of 340,000 active;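 active = inhibition above about 55%, limit read from the data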;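 note: 0% = DMSO-treated cells and 100% = wells with medium but no cells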
697 NFkB inh: lowers PMA/ionomycin-induced NF-kB signal in 697 B cells. inhibition, % at 4 µM. 697 B-cell NF-kB luciferase reporter, 16 h. 0.33% of 330,000 active; in the data active = inhibition above about 35%
Jurkat NFkB conf: lowers PMA/ionomycin-induced NF-kB signal in Jurkat cells; shares compounds with Jurkat NFkB inh; Jurkat NF-kB luciferase, 16 h; inhibition, % at 4 µM; 27% of 2,700 active; AID 435020;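 active = inhibition reaching about 45% at 4 µM in either replicate, limit read from the data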;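 note: plate controls were PMA/ionomycin stimulated DMSO wells for no effect and unstimulated DMSO wells for full effect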
* hit, by the source's call; i = inactive; ? = inconclusive; / = no result given. A selection: hits, their analogues and other compounds. The true share with any hit is near 2.3%.

SMILES | Jurkat NFkB inh | aSyn 5UTR inh | TAG inh | Shn3 inh set2 | Gli-Sufu block | 697 NFkB inh | Jurkat NFkB conf
Cc1cc(NC(=O)CSc2nc(C3CC3)nc3sc(C)c(C)c23)no1 | 51* | 5 | / | -20 | 2 | -55 | 7
CC(C)C(=O)N1CCCC1(C)C(=O)Nc1ccc(-n2cccc2)cc1 (stereo not drawn) | / | / | -3 | -7 | / | / | /
O=C(Nc1ccc(O)c(-c2nc3ccccc3s2)c1)C1=COCCO1 | 11 | -78 | / | -9 | -2 | -3 | /
Cc1cccc(NC(=O)N2CCN(Cc3ccccc3)CC2)c1 | 3 | -61 | 8 | 3 | -25 | -1 | /
CN(c1ccccc1)S(=O)(=O)c1cccc(NC(=O)c2ccc(Cl)c([N+](=O)[O-])c2)c1 | 63* | / | 31 | 73 | 6 | -5 | 10
O=C(N/N=C/c1ccco1)c1ccccn1 | -6 | -32 | / | -42 | -22 | -6 | /
C/C(=N\NC(=O)c1ccc(Cl)c(Cl)c1)c1ccccn1 | 98* | 28 | / | 91* | 54 | -74 | 53*
CCCCCc1ccc(OCCCC[n+]2ccc(C)cc2)c(CCCCC)c1 | 54* | / | 34 | 84 | 86* | 34 | 54*
Cc1ccc(NC(=O)c2cccc(S(=O)(=O)N3CCCCC3)c2)cc1 | 8 | 3 | / | 3 | 2 | 4 | /
NC(=O)CC(NC(=O)Cc1ccc(Cl)cc1)c1ccc(NCc2ccccc2)c([N+](=O)[O-])c1 (stereo not drawn) | 20 | -17 | / | 14 | 7 | 15 | /
c1ccc(COc2cccc(-c3cc4nc(NCCOc5ccccc5)ccn4n3)c2)cc1 | / | / | 11 | 12 | / | / | /
Cc1ccc(C2(C(F)(F)F)NC(=O)N3CCCN=C3S2)cc1 (stereo not drawn) | 52* | 2 | / | -1 | -2 | 2 | 6
CC(C)c1ccc(/C=C/C(=O)NCc2ccc(S(N)(=O)=O)cc2)cc1 | -5 | -15 | -13 | -43 | -8 | 2 | /
O=C(Nc1ccccc1N1CCCCC1)c1ncoc1-c1cccc(F)c1 | -7 | 17 | 30 | 2 | 2 | 11 | /
Cc1cc(-c2ccc(S(=O)(=O)N(C)c3ccc(C)c(C)c3)s2)on1 | 57* | 0 | / | -13 | 26 | -56 | 40
N/C(=N\OCc1ccc([N+](=O)[O-])cc1)c1ccccn1 | 60* | 112* | / | / | -20 | 23 | 65*
Cc1cc(C)c(S(=O)(=O)Nc2ccc3c4c(cccc24)CC3)c(C)c1 | 58* | 106* | 58* | 30 | 50 | -68 | 45
COc1cc(CNC2CCCCCCC2)cc(Br)c1OCC#N | -12 | 0 | / | -7 | 27 | 18 | /
COc1ccc(C2=COc3ccccc3C(=O)N2)cc1 | 0 | -57 | -16 | -2 | -2 | -6 | /
CCn1cc2nc(SCC(=O)Nc3ccc(OC)c(OC)c3)n(Cc3ccc(OC)cc3)c(=O)c2n1 | -41 | 31 | / | -39 | 28 | -36 | /
Oc1cccc(/C=N/Nc2cc(N3CCOCC3)nc(N3CCOCC3)n2)c1 | -32 | 17 | 121 | 29 | 22 | 18 | /
CC1=CC(=O)C=C(C)C1=NOS(=O)(=O)c1ccccc1 | / | 12 | -41 | 57 | 4 | / | /
CCOC(=O)N=Nc1c2ccccc2c2nc3no[nH]c3nc12 | 60* | 119* | / | 100* | 97* | 33 | 98*
Cc1cc(C(=O)NN=C2CC(=O)CC(C)(C)C2)c(C)o1 | 4 | / | 4 | -20 | -5 | 7 | /
Cc1cnc(NC(=O)c2ccc3c(c2)OCCO3)s1 | 70* | / | 39 | 79 | 10 | -30 | 77*
O=C1N(c2ccccc2)C[C@@H]2C[C@@H](c3cc4ccccc4o3)N3CCC[C@@]123 | 72* | i | / | 97* | 76* | -40 | -8
CCC(C)NC(=O)C1CCN(c2nc(OC)nc(OC)n2)CC1 (stereo not drawn) | 10 | 16 | -4 | -24 | 0 | 6 | /
CCOC(=O)N1CCN(CC(O)COCCC23CC4CC(CC(C4)C2)C3)CC1 (stereo not drawn) | -2 | 13 | -5 | -16 | 4 | -25 | /
CCC(=O)N(Cc1cc2c(C)ccc(C)c2[nH]c1=O)C1CCCCC1 | 0 | 7 | 14 | -29 | 20 | 1 | /
